Lamin A splicing – qHTS Assay for Modulators of Lamin A Splicing; Potency, µM (doses to about 46.1 µM), for the others: at the highest dose ratio change, negative = inhibition, most hits filed as inhibitors; HeLa LMNA splicing GFP/RFP minigene ratio, 48 h; actives 0.01% (n = 200,000); active = well fitted inhibition curve with a large enough effect in the signal ratio, with a control signal flat, not every such curve was filed as active; inconclusive = small, poorly fitted or top-dose-only effect, or effect the other way, or a change in a side signal; the % refers to the signal ratio; note: % is set by controls: 0 for no effect and ±100 for the full control effect
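S3 HeLa cells stably expressing lamin A-EGFP splicing minigene plus DsRed2, 600 cells/well, 48 h compound exposure at 37C. Laser-scanning cytometry; analysed as GFP (500-530 nm)/RFP (575-640 nm) total intensity ratio; 0.5% DMSO vehicle.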
KDM4E inh – qHTS Assay for Inhibitors of Human Jumonji Domain Containing 2E (JMJD2E); Potency, µM (titrated, usually from 57.1 µM), for inactives: at the top dose activity change, negative = inhibition, hits mostly inhibitors; Lysine-specific demethylase 4E (Homo sapiens), B2RXH2; actives 1.6% (n = 230,000); JMJD2E catalytic domain, FDH-coupled NADH fluorescence (FDH is formaldehyde dehydrogenase);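 note: 0% = wells with enzyme and -100% = buffer wells without enzyme; nearly all actives have a fitted effect of over 50% in size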
HTT aggregate – qHTS Multiplex Assay to Identify Dual Action Probes in a Cell Model of Huntington: Aggregate Formation (GFP) | PC12 HttQ103-GFP aggregates, Acumen cytometry, 40 h | Potency, µM (top dose mostly 46.1 µM), inactives show top-dose activity change, negative = inhibition, usual class: inhibitors | actives 1.1% (n = 220,000) | AID 1688, 2009; active = well fitted curve in the direction sought with a large enough effect; inconclusive = small, poorly fitted or top-dose-only effect, or another doubt; inactive = no such curve, though single readings can be large; an effect the other way counts as inactive or inconclusive; note: % is set by controls: 0 for no effect and ±100 for the full control effect; nearly all actives have a fitted effect of over 60% in size
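Read-out: GFP aggregate count by laser scanning cytometer (488 nm excitation, 500-530 nm emission, 1–25 µm objects >6 SD above background). Cells: PC12, inducible HTTex1-Q103-GFP, 100 nM tebufenozide; compounds titrated.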
ALDH1A1 inh – qHTS Assay for Inhibitors of Aldehyde Dehydrogenase 1 (ALDH1A1); Aldehyde dehydrogenase 1A1 (Homo sapiens), P00352; Purified ALDH1A1, NADH fluorescence, propionaldehyde substrate; Potency, µM (series often up to 75.3 µM), for the others: at the top dose activity, negative = inhibition, most hits filed as inhibitors; actives 7.3% (n = 220,000);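 note: plate controls were no enzyme wells and a reference inhibitor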
Target sequence (P00352 whole entry, looked up): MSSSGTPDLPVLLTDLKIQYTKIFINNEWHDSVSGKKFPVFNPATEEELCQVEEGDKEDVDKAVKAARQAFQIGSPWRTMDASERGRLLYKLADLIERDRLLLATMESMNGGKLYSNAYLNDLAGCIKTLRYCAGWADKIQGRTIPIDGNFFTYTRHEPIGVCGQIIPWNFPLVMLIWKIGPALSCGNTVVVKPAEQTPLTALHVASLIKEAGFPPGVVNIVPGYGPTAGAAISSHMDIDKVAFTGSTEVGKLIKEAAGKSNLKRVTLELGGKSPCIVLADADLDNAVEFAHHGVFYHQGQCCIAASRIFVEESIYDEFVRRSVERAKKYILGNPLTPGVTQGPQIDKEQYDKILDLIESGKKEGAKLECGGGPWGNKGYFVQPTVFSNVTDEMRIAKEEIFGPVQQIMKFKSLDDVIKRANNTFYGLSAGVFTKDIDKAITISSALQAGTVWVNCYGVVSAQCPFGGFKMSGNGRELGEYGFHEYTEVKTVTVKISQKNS
HTT cytoprotect – qHTS Multiplex Assay to Identify Dual Action Probes in a Cell Model of Huntington: Cytoprotection (ATP); Potency, µM (titrated, usually from 56.4 µM), for the others: cytoprotection (ATP increase), actives largely listed as activators; PC12 HTT-Q103 induced, cytoprotection, ATP luminescence, 40 h; AID 1471, 2008; actives 0.14% (n = 230,000); active = well fitted curve in the direction sought with a large enough effect; inconclusive = small, poorly fitted or top-dose-only effect, or another doubt; inactive = no such curve, though single readings can be large; an effect the other way counts as inactive or inconclusive; note: % of control where 0% means no effect; nearly all actives have a fitted effect of over 45% in size
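Compounds added alongside 100 nM tebufenozide, which induces toxic Q103 huntingtin exon 1-GFP in stable PC12 cells; surviving cells quantified by luminescent ATP measurement. Medium: phenol red-free DMEM, 5% equine and 5% calf serum.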
HPGD inh – qHTS Assay for Inhibitors of HPGD (15-Hydroxyprostaglandin Dehydrogenase); 15-hydroxyprostaglandin dehydrogenase [NAD(+)] (Homo sapiens), P15428; purified HPGD, NADH fluorescence kinetic, PGE2 substrate; Potency, µM, without a hit: at the highest dose activity change, negative = inhibition, usual class: inhibitors; actives 4.3% (n = 150,000); AID 894, 2007; note: % is set by controls: 0 for no effect and ±100 for the full control effect
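20 nM HPGD preincubated 15 min at room temperature with compound in 50 mM Tris-HCl pH 8, 0.01% Tween 20. Started with 1 mM NAD+ and 30 uM prostaglandin E2; NADH fluorescence (360/450 nm) read 5 times over 30-s intervals, last minus first.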
Numbers without * were called inactive; ? = inconclusive; · = no result shown; ! = not confirmed by another sample; [ ] = another dose, or the depositor's remark. Shown are actives, neighbours in structure and some others; about 9.2% of the full set was active somewhere. Unless noted, calls come from the whole dose curve; as a rule, active = well fitted inhibition curve with a large enough effect (not every such curve was filed as active); inconclusive = small, poorly fitted or top-dose-only effect, or another doubt; inactive = no such curve, though single readings can be large or run the other way. Potency is the fitted concentration of half-maximal effect.

SMILES	Lamin A splicing	KDM4E inh	HTT aggregate	ALDH1A1 inh	HTT cytoprotect	HPGD inh
Cc1ccc(S(=O)(=O)NCCCCCC(=O)Nc2ccccc2)cc1	?	1%	4%	11µM*	·	-2%
COc1ccccc1S(=O)(=O)CC(O)COc1ccc(F)cc1Cl (stereo not given)	-3%[46 µM]	-5%	27%[9.22 µM]	6%	-18%	·
CC1=NNC(=O)/C1=C\c1cn(-c2ccccc2)nc1-c1cccs1	?	-12%	?	?	-22%[10 µM]	16µM*
CCCCCCCCCCCCCCCC[N+](C)(C)CC	·	·	14µM*	·	-98%	·
O=C(O)[C@@H](O)[C@@H](O)[C@H](O)[C@H](O)CO	?	·	5%	3%[13.5 µM]	?	-4%
CCOC(=O)C(C(=O)OCC)c1cc(Br)c2noc3c2c1C(=O)c1ccccc1-3	?	?	?	10µM*	-87%	?
O=C(NCCN1CCc2ccccc2C1)C1CCN(S(=O)(=O)N2CCCCC2)CC1	10%	-7%	19%	18µM*	5%	-8%
Cc1ccc(N2C(=O)/C(=C\c3ccco3)SC2=S)cc1	?	-3%	2%	?	-12%	?
c1ccc2c(c1)OCC(c1csc3ncnc(N4CCCCC4)c13)O2 (stereo not given)	-5%	-7%	11µM*	-6%	24%[10 µM]	-14%
CCOC(=O)C1=C(C)NC(=S)NC1C (stereo not given)	?	5%	22%	0%	21%	·
O=C(CCN1CCOCC1)c1ccc(Br)cc1	?	4%	3%[9.22 µM]	0.1µM*	14%[10 µM]	·
CC(=O)c1cc(C#N)c(SCC(=O)OC(C)(C)C)nc1C	11%	3%	12%	6.3µM*	-15%[0.074 µM]	-27%
COC(=O)n1c(=S)oc2cc(Cl)ccc21	7%	-19%	-2%	14µM*	-32%	22µM*
C=C(CC)C(=O)c1ccc(OCC(=O)O)c(Cl)c1Cl	?	-10%	?	14µM*!	?	-27%
Cc1ccc(CN2CCSc3ccc(C(=O)N4CCN(c5ncccn5)CC4)cc32)cc1	?	?	16µM*	?	-61%	?
Cc1ccc(S(=O)(=O)Cc2ccc(C(=O)N3CCN(Cc4ccccc4)CC3)o2)cc1	-6%	-9%	-19%	8.9µM*	-1%[10 µM]	-23%
CCn1nc(C(=O)OC(C(=O)c2c[nH]c3ccccc23)c2ccccc2)c2ccccc2c1=O (stereo not given)	22%	-16%	-21%	?	-4%	-24%
CCCC[C@@H]1C[C@H]1C(NC(=O)c1cccs1)c1ccc(Cl)cc1 (stereo not given in full)	·	7%	·	-4%	-78%	-14%
CC(=O)Nc1c(O)nc(SCC(=O)Nc2ccc(C(C)=O)cc2)[nH]c1=O	2%	4%	15%	11µM*	-27%	-27%
CN(C)c1ccc(NC2=C(Cl)C(=O)c3ccccc3C2=O)cc1	?	7%	14µM*	?	-23%[10 µM]	14µM*
N[C@H](Cc1ccc(F)cc1)C(=O)O	·	·	·	·	17%[1.9 µM]	·
CCOc1ccc(NC(=O)CSc2nnc(C3CC3)n2C)cc1	·	-4%	-8%[9.22 µM]	6%	-22%[10 µM]	·
O=C(O)CCC/C=C\CC1C2CCC(O2)C1CNNC(=O)Nc1ccccc1 (stereo not given)	·	5%	·	-5%	-34%	-9%

From PubChem
